Among the data in PubChem BioAssay (Tox21) are Potency and viability change, negative = cytotoxic values, retold here.

Records with an inconclusive call do not appear. Where a call stands in place of a potency, no number is given. Unmarked numbers belong to inactive results. Active and inactive are the calls of the source. Calls come from the whole dose curve; as a rule, active = well fitted cell-killing curve with a large enough effect in the repeat runs; inconclusive = weak or mixed curves, or effect the other way; inactive = flat fitted curve, though single readings scatter.
Potency is the fitted concentration of half-maximal effect.

The assay in a line: cAMP Responsive Elements (CRE) small molecule antagonists, cell-based qHTS assay: qHTS cell viability counter screen (AID 2060913). Note: nearly all actives have a fitted effect of over 40% in size. The conditions noted are these: CRE-bla HEK293T viability, CellTiter-Glo luminescence, 5 h; series mostly up to 92.4 µM. A digest of the protocol: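 Steps: cells plated and held 18 hrs at 37 C/5% CO2; compounds and NKH477 (0.25 uM final) added; 3 hrs incubation; reporter substrate read; CellTiter-Glo added to measure cytotoxicity by luminescence.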
For `O=C(O)CCCCC(=O)O`, the Potency result is “inactive”. Regarding `CCOc1ccccc1OCCN[C@H](C)Cc1ccc(OC)c(S(N)(=O)=O)c1`, the Potency result was “inactive”.

Consider `C[C@@H]1CN(c2c(F)c(N)c3c(=O)c(C(=O)O)cn(C4CC4)c3c2F)C[C@H](C)N1`, for which the viability change, negative = cytotoxic is -4.19% [at 18.9 µM]. On to `O=C(O)CS`, for which the Potency result is “inactive”.

Take `CCOC(=O)n1ccn(C)c1=S`: the Potency entry was “inactive”.

Regarding `C[N+](C)(C)CCCCCCCCCC[N+](C)(C)C`, the Potency result was “inactive”. As to `c1ccc2ccccc2c1`, the Potency result is “inactive”. For `CCCCCCCCCCn1cc[n+](CCCCCCCCCC)c1C`, the Potency is 24.4 µM (active). Still for that read-out and setting: the result for `O=C(NOCC1CC1)c1ccc(F)c(F)c1Nc1ccc(I)cc1Cl` reads “inactive”; that for `CC1=C(C(=O)O)N2C(=O)[C@@H](NC(=O)[C@H](N)c3ccccc3)[C@H]2SC1`, “inactive”. Consider `CCOC(=O)C1=C(C)NC(C)=C(C(=O)OCC)C1c1ccccc1/C=C/C(=O)OC(C)(C)C`, for which the Potency result is “inactive”. For `O=C(O)c1ccccc1NCCc1ccccc1`, the Potency result is “inactive”. The same measure, in the same setting: in the case of `CN1CCN(c2ccccc2/C=C2\SCCN(c3ccc(Cl)c(Cl)c3)C2=O)CC1` it was “inactive”; in that of `COC(=O)CCCCC(CCSS/C(CCO)=C(\C)N(C=O)Cc1cnc(C)nc1N)SC(C)=O` (stereo not given), “inactive”; in that of `CNC(=S)NN`, “inactive”. Same read-out and setting: in the case of `O=C(O)c1cc(C(=O)O)cc(C(=O)O)c1` it was “inactive”; in that of `COCCCN1CCC(NC(=O)c2cc(Cl)c(N)c3c2OCC3)CC1`, “inactive”; in that of `Cc1ccc2nc(-c3ccc(N)cc3)sc2c1S(=O)(=O)O`, “inactive”. The same measure, in the same setting: in the case of `CCCCCCCCNC` it was “inactive”; in that of `COc1cccc(O)c1O`, “inactive”. In the case of `Cc1ncc(COP(=O)(O)O)c(C=O)c1O`, the Potency result is “inactive”. For `C=C1CC[C@H]2O[C@]2(C)CC[C@@H]2[C@@H]1CC2(C)C`, the Potency entry was “inactive”.

For `O=C(CC(=O)C(F)(F)F)c1ccccc1`, the Potency entry is “inactive”. In the case of `O=C(O)CCCCCCCCCCC(=O)O`, the Potency entry is “inactive”.

For the compound `CO/N=C(\C(=O)N[C@@H]1C(=O)N2C(C(=O)O)=C(CSc3nc(=O)c(O)nn3C)CS[C@H]12)c1csc(N)n1`, the Potency result was “inactive”. In the case of `C=CCCC`, the Potency entry is “inactive”.

As to `Cn1c(=O)c2c(ncn2C)n(C)c1=O`, the Potency entry was “inactive”.

For `CC(C)Cn1cnc2c(N)nc3ccccc3c21`, the viability change, negative = cytotoxic was -1.2% [at 18.9 µM]. In the case of `CCCCCCCCCCCCCCCCCC#N`, the Potency entry is “inactive”. Same read-out and setting: in the case of `CC(=O)c1ccccc1N` it was “inactive”; in that of `CC(CCl)OP(=O)(OC(C)CCl)OC(C)CCl` (stereo not given), “inactive”. For the compound `CC(=O)CCCCn1c(=O)c2c(ncn2C)n(C)c1=O`, the Potency entry was “inactive”. Still for that read-out and setting: in the case of `CCOC(=O)Oc1ccc(CCNC(=O)[C@H](CCSC)NC(C)=O)cc1OC(=O)OCC` it was “inactive”; in that of `COC1=CC(=O)C[C@@H](C)[C@]12Oc1c(Cl)c(OC)cc(OC)c1C2=O`, “inactive”. The same measure, in the same setting: in the case of `CCCCCCCCCCOCC(O)CN` (stereo not given) it was “inactive”.

Regarding `N/C(=N\N=C\c1ccc(Cl)cc1)N/N=C/c1ccc(Cl)cc1`, the Potency entry was “inactive”. As for `CC(C)(C)c1n[nH]c(=S)n(N)c1=O`, the Potency result is “inactive”. Consider `CCCCCCCCCCCCN1CCOCC1`, for which the Potency result was “inactive”. Same read-out and setting: the result for `CC(=O)NNC(C)=O` reads “inactive”. Still for that read-out and setting: in the case of `CCN1C(=O)c2ccccc2C1Nc1ccc(OCCN2CCCCC2)cc1` (stereo not given) it was “inactive”.
